In the library only some 0.27% were active in any assay of this set; here they are far more common.
BCR signal inh – qHTS Assay to Find Inhibitors of Chronic Active B-Cell Receptor Signaling | Potency, µM (highest dose often 46.1 µM), for the others: at the top dose activity change, negative = inhibition, most hits filed as inhibitors | ABC-DLBCL IkBa-CBG/CBR reporter, luminescence ratio, 4 h | 0.05% of 340,000 active; active = well fitted inhibition curve with a large enough effect in the signal ratio, with a control signal flat, not every such curve was filed as active; inconclusive = small, poorly fitted or top-dose-only effect, or effect the other way, or a change in a side signal; the % refers to the signal ratio;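 note: plate controls were basal doxycycline-induced cells for no effect and cells given 10 µM MG132 for full effect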
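Concentration-response series (up to 46 uM) were applied to TMD8 dual-reporter cells for 4 h at 37C with doxycycline. Green/red ratio, after filter-overlap correction, defined %Activity; red signal alone was normalised to basal cells and zero luminescence.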
Tb PFK inh-1 – qHTS Assay to Find Inhibitors of T. brucei phosphofructokinase; ATP-dependent 6-phosphofructokinase (Trypanosoma brucei brucei), O15648; T. brucei PFK, ADP-Glo luminescence; Potency, µM (top dose mostly 57.5 µM), without a hit: top-dose activity, negative = inhibition, hits mostly inhibitors; 0.17% of 330,000 active; AID 485367, 2010;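 note: 0% = uninhibited 1x PFK enzyme wells and -100% = no-enzyme wells; nearly all actives have a fitted effect of over 60% in size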
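Compounds were pin-transferred as a titration series up to 57 uM into substrate buffer (0.5 mM F6P, 0.1 mM ATP, pH 8.0), then 1.25 nM PFK was added and reactions ran 45 min before ADP-Glo detection.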
B2AR arrestin – qHTS assay of beta-arrestin-biased ligands of beta2-adrenergic receptor. Beta-2 adrenergic receptor (Homo sapiens), P07550. Potency, µM (highest dose often 46.1 µM), for the others: top-dose activation, hits mostly activators. beta-arrestin recruitment to beta2AR, cell-based reporter. AID 492947, 2010. 0.02% of 330,000 active;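 note: 0% = DMSO controls and full agonism = EC100 isoproterenol or metaproterenol; nearly all actives have a fitted effect of over 65% in size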
MBNL1 CUG block – qHTS Assay for Inhibitors of MBNL1-poly(CUG) RNA binding; 0.036% of 280,000 active; Potency, µM (series often up to 57.5 µM), without a hit: at the highest dose activity change, negative = inhibition, usual class: inhibitors; TR-FRET MBNL1-His/biotin-(CUG)12 binding, 665/545 ratio; Muscleblind-like protein 1 (Homo sapiens), Q9NR56; active = well fitted inhibition curve with a large enough effect in the signal ratio, with a control signal flat, not every such curve was filed as active; inconclusive = small, poorly fitted or top-dose-only effect, or effect the other way, or a change in a side signal; inactive = no such curve, though single readings can be large or run the other way; the % refers to the signal ratio; note: % is set by controls: 0 for no effect and ±100 for the full control effect
Target sequence (Q9NR56 whole entry, looked up): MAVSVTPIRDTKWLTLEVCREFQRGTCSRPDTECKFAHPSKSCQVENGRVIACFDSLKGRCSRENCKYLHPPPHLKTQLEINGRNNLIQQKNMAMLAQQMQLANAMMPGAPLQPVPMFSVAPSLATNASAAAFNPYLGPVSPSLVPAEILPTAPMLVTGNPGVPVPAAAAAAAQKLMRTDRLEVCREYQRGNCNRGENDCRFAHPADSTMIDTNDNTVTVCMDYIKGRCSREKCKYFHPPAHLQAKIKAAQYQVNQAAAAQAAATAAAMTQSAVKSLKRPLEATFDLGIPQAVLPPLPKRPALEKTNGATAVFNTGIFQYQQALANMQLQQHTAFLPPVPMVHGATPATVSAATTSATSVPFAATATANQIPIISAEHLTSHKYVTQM
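Inhibition of protein-RNA binding appears as loss of TR-FRET between terbium anti-His antibody on MBNL1-His and streptavidin-XL665 on biotin-(CUG)12. Activity is normalized to buffer-only and uninhibited-complex controls.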
Tb PFK KinaseGlo – Tb PFK orthogonal confirmatory assay using ATP depletion (Kinase-Glo Plus) as an alternative measure of Tb PFK activity: Hit Validation | shares compounds with Tb PFK inh-1 | 47% of 1,100 active | Potency, µM (top dose mostly 57.5 µM), for inactives: at the top dose inhibition | Tb PFK enzyme, ATP depletion, Kinase-Glo Plus luminescence; calls by dose curve; note: nearly all actives have a fitted effect of over 60% in size
Tb PFK inh-2 – Inhibitors of T. brucei phosphofructokinase: Hit Validation; shares compounds with Tb PFK inh-1; purified T. brucei PFK, ADP-Glo luminescence, 45 min; Potency, µM (doses to about 57.5 µM), without a hit: at the highest dose activity change, negative = inhibition, usual class: inhibitors; 41% of 1,100 active;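 note: plate controls were full PFK enzyme control for no effect and no enzyme control for full effect; nearly all actives have a fitted effect of over 60% in size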
An asterisk follows results filed as active; ? = inconclusive; / = no result shown. Unless noted, calls come from the whole dose curve; as a rule, active = well fitted curve in the direction sought with a large enough effect; inconclusive = small, poorly fitted or top-dose-only effect, or another doubt; inactive = no such curve, though single readings can be large; an effect the other way counts as inactive or inconclusive. Potency is the fitted concentration of half-maximal effect.

SMILES	BCR signal inh	Tb PFK inh-1	B2AR arrestin	MBNL1 CUG block	Tb PFK KinaseGlo	Tb PFK inh-2
O=C(CCS(=O)(=O)c1ccc(Br)cc1)NCc1cccs1	3%	?	-1%	-7%	/	/
Oc1ccc(C2CNCc3sccc32)cc1O (stereo not given)	?	?	0%	/	?	?
O=C(NCc1ccon1)c1ccc(OC2CCN(CCc3ccccc3)CC2)cc1	-1%	1%	0%	-9%	/	/
O=C(NCCCN1CCCC1=O)c1cc(NS(=O)(=O)c2ccc(F)cc2)cc(NS(=O)(=O)c2ccc(F)cc2)c1	8%	8.5µM*	-1%	-2%	3.8µM*	6.7µM*
CC(C)(C)C(=O)[C@@H]1[C@@H]2C(=O)N(c3ccc4c(c3)OCCO4)C(=O)[C@@H]2C2c3ccccc3C=CN21 (stereo not given in full)	?	?	0%	16%	2%	-1%
Cc1ccc(C)c(-n2sc3ccc(F)cc3c2=O)c1	?	3µM*	-1%	/	19µM*	17µM*
COc1ccc(C(=O)OCC(=O)NCc2ccco2)cc1OC	?	?	0%	-6%	?	?
COC(=O)c1cccc(NC(=O)Cc2coc3cc(OC)ccc23)c1	?	-3%	-1%	-5%	/	/
O=[N+]([O-])c1ccc(NCc2ccncc2)cc1	6%	5.4µM*	-1%	?	3.4µM*	7.6µM*
COc1ccccc1Cc1nnc(NC(=O)C2CCN(C(=O)c3ccco3)CC2)s1	2%	-1%	0%	-7%	/	/
Brc1ccc(CN2C3=NCCCN3c3ccccc32)cc1	?	?	1%	-16%	27µM*	?
COc1ccc(S(=O)(=O)N2CCCCC2)cc1NC(=O)c1c(F)cccc1Cl	-3%	-1%	-1%	/	/	/
CC1CCN(c2ncnc3c2nnn3C)CC1	0%	/	/	/	/	/
Cc1cccc(C)c1NC(=O)CCCN1CC(C)OC(C)C1 (stereo not given)	?	-4%	0%	-9%	/	/
COc1ccc(-c2nc3sc(CCNC(=O)c4ccccc4C)c(C)n3n2)cc1	4%	/	/	/	/	/
O=C(NCc1ccc2c(c1)CCN2C(=O)c1ccc(F)cc1)c1cc2ccccc2[nH]1	8%	/	/	/	/	/
COc1cc(SC)ccc1C(=O)NCCCn1ccnc1	-1%	-6%	0%	-6%	/	/
Cc1cc(C)nc(SCc2nnc(SCc3ccc([N+](=O)[O-])cc3)n2Cc2ccco2)n1	-10%	?	0%	?	11µM*	15µM*
O=C1NC[C@@H](c2ccccc2)OC(=O)[C@@H](Cc2ccc(F)cc2)CC/C=C/C[C@H]1CC(=O)N(CCO)Cc1ccccc1	/	6%	0%	/	/	/
CCOC(=O)c1c(S(=O)(=O)N2CCC(C(=O)Nc3cccc(C#N)c3)CC2)c(C)n(C)c1C	17%	/	/	/	/	/
CC(C)NC[C@H](O)c1ccc(O)c(O)c1	1%	-9%	/	/	/	/
O=C(COC(=O)CCC(=O)c1cccs1)Nc1ccccc1C(F)(F)F	1%	22%	0%	/	/	/
Cc1cc(SCC(=O)NCc2ccc(F)cc2)nc(=O)[nH]1	10%	/	/	/	/	/
CCN(C(=O)CN1CCN(c2ccc(O)cc2)CC1)c1c(N)n(Cc2ccccc2)c(=O)[nH]c1=O	6%	?	0%	2%	?	?
Cc1ccc(NC(=O)Nc2ccc(S(N)(=O)=O)cc2)cc1	2%	21µM*	0%	-6%	13µM*	?
COc1ccc(OC)c(-c2c3cc(O)c(=O)cc-3oc3cc(O)c(O)cc23)c1	?	9.5µM*	4%	/	?	3.8µM*
C=CCn1c(SCC(=O)N2CCOCC2)nc2scc(-c3ccco3)c2c1=O	3%	?	4%	1%	?	-25%
CCN1CCN(C(=S)c2ccc(Br)cc2)CC1	?	?	0%	-8%	11µM*	27µM*
COc1ccc(N2CCN(S(=O)(=O)c3ccc(-c4ccno4)cc3OC)CC2)cc1	-21%	/	/	/	/	/

Bioassay records deposited in PubChem BioAssay by National Center for Advancing Translational Sciences (NCATS).
